USP28 inh = blocks human USP28 ubiquitin-rhodamine cleavage; purified USP28, Ub-rhodamine cleavage fluorescence, 30 min; inhibition, % at 25 µM; 47,000 tested, 3% active; Q96RU2; AID 1645857
USP17 block = human USP17-like deubiquitinase inhibition; 47,000 tested, 6.5% active; AID 1645855; purified USP17, Ub-rhodamine cleavage fluorescence, 3 h; inhibition, % at 50 µM
USP8 inh = inhibitors of human USP8 deubiquitinase; P40818; purified USP8, Ub-rhodamine cleavage fluorescence, 30 min; inhibition, % at 20 µM; 47,000 tested, 4.2% active; AID 1645853
OTUD3 block = inhibitors of human OTUD3 deubiquitinase. Q5T2D3. purified OTUD3, Ub-rhodamine fluorescence, 2 h. inhibition, % at 25 µM. 47,000 tested, 0.7% active. AID 1645858
USP10 inh = human USP10 deubiquitinase inhibition; 47,000 tested, 1.1% active; AID 1645856; inhibition, % at 20 µM; Q14694; purified USP10, Ub-rhodamine fluorescence, 60 min
Target sequence (Q14694 whole entry, looked up): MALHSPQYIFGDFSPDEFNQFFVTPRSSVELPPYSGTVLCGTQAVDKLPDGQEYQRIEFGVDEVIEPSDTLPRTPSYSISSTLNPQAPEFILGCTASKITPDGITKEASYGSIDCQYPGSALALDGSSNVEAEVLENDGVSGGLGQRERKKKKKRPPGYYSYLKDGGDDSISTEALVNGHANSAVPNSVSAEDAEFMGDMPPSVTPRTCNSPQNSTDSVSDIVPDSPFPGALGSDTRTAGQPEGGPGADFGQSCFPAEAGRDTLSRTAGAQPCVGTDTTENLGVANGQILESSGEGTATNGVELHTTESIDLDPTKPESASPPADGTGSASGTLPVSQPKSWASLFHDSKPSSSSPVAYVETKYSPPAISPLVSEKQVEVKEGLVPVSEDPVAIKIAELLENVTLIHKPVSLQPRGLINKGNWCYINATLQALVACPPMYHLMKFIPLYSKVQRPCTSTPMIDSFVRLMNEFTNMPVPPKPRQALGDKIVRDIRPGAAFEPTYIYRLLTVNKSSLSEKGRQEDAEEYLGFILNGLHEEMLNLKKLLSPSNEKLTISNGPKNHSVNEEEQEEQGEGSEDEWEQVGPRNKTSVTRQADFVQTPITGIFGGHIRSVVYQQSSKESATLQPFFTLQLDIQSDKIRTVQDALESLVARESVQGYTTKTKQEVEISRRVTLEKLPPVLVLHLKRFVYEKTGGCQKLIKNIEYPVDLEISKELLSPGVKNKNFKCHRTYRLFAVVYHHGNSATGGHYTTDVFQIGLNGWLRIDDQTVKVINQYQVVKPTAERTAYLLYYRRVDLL
USP30 block = blocks human USP30 ubiquitin-rhodamine cleavage; Q70CQ3; purified USP30, Ub-rhodamine cleavage fluorescence; inhibition, % at 25 µM; 47,000 tested, 5.3% active
* hit, by the source's call; . = not tested or not shown. The list is not random: actives were taken first. Their share in the collection is about 13%. Cut-off read from the data, not from the text of the source: active = inhibition above about 30%; inactive = the rest.

SMILES	USP28 inh	USP17 block	USP8 inh	OTUD3 block	USP10 inh	USP30 block
CC1(C)OC(=O)[C@@]2(C)N[C@]1(C)C[C@@H]2C(=O)Nc1cccc(C(N)=O)c1	-10	.	-31	-5	-5	-24
O=C(NCc1ccccc1Cl)C1CCCN1c1nnc(N2CCCC2=O)s1 (centres undefined)	17	20	24	26	0	27
CC1=C(C(=O)Nc2ccccc2C)C(c2ccc(OCc3ccccc3F)cc2)n2ncnc2N1 (centres undefined)	5	62*	13	11	5	19
N#Cc1ccccc1OCc1csc(-c2ccccc2)n1	66*	-10	-30	-3	5	10
O=C1CN(Cc2cccc(F)c2)S(=O)(=O)c2ccccc2N1Cc1ccccc1F	6	6	3	11	12	31*
CCn1c(=O)n(CC(=O)c2ccc(F)cc2)c2c(C(N)=O)nc(-c3ccc(C)o3)nc21	-2	34*	0	-13	2	-80
CC1=C(C(=O)OCCc2ccccc2)C(c2ccc3c(c2)OCO3)NC(=O)N1 (centres undefined)	34*	14	6	12	8	39*
O=C(O)CCc1ccc(S(=O)(=O)Nc2ccccc2Oc2ccccc2)cc1	4	12	13	7	5	-51
Cc1ccc2c(c1)[C@]1(C(=O)N2)[C@@H](C(=O)c2ccccc2)[C@]2(C(=O)Nc3ccccc32)[C@@H]2CCCN21	0	52*	0	-3	2	-3
Nc1ccccc1SC(CC(=O)c1ccc(Cl)cc1)c1ccsc1 (centres undefined)	12	53*	73*	6	7	-16
COc1ccccc1OCCSc1nnc(-c2ccc3c(c2)OCCCO3)n1C	11	9	11	19	1	18
CCn1c(SCC(=O)Nc2ccc(C)cc2)nnc1-c1cnccn1	-1	-1	-1	3	-2	-12
COc1ccc(C(CNC(=O)COc2ccc3ccccc3c2)N2CCN(C)CC2)cc1 (centres undefined)	5	3	0	4	-2	23
CCc1ccc(OCC(=O)Nc2cccc(-c3nc4ccccc4s3)c2)cc1	-3	-7	-7	5	5	36*
O=C(NCc1ccccc1)N(Cc1ccc2c(c1)OCO2)Cc1cc2cc3c(cc2[nH]c1=O)OCCO3	7	22	12	14	0	24
Cc1ccccc1OCCSc1nc2ccccc2n1CC(=O)NC1CC1	7	31*	25	5	8	50*
COc1ccc(-c2nc(-c3cc4cc(OC)ccc4[nH]c3=O)no2)cc1	-31	-7	35*	-50	-2	-116
CNc1nc(C2CCCN(C(=O)C(C)(C)OC)C2)nc2c1CN(C)CC2 (centres undefined)	.	-25	-14	0	-2	.
Cc1ccc(NC(=O)CCc2nnc(C(=O)Nc3ccccc3)s2)cc1C	0	39*	-14	-15	-9	-66
CN1CCN(c2ccc3nnc(CCC(=O)N4CCC(Cc5ccccc5)CC4)n3n2)CC1	-10	-4	1	-8	-1	8
COc1ccc(OC)c(NC(=O)CSc2nc(C)nc3c2oc2ccccc23)c1	8	61*	3	13	1	18
CN(C)c1ccc(CNc2nn3c(-c4cccnc4)cnc3s2)cc1	67*	63*	24	40*	7	91*
O=S(=O)(c1ccc(Cl)cc1)N1CCN(c2ccnc3cc(Cl)ccc23)CC1	7	7	-4	3	4	30*
O=C(CSc1nc2ccccc2o1)N1CCCc2ccccc21	21	11	4	15	3	17
COc1cc(C(=O)Nc2c(NC3CCCC3)c3ccccc3oc2=O)cc(OC)c1OC	9	29	0	6	-2	15
SMILES	USP28 inh	USP17 block	USP8 inh	OTUD3 block	USP10 inh	USP30 block
c1ccc(Cc2nn3c(-c4cccnc4)nnc3c3ccccc23)cc1	4	62*	2	0	2	8
CCC(C(=O)NCc1ccncc1)N(c1cccc(Cl)c1)S(C)(=O)=O (centres undefined)	9	-1	-6	32*	3	22
COCCN1CCS(=O)(=O)c2c(F)c(N3CCCC3)nc(F)c21	14	11	3	20	1	25
CCn1nc(-n2cnnc2)c(NC(=O)c2ccc(Cl)cc2)c1C	-2	2	1	-2	1	-4
O=C(Nc1cc(-c2cccnc2)no1)c1ccc(F)c(F)c1	38*	65*	27	13	3	-102
O=C(CNC(=O)c1ccc2c(c1)OCO2)Nc1nc2ccccc2[nH]1	-7	-1	-11	-2	1	3
O=C(Nc1cccc(Cl)c1)c1[nH]nc2c1COc1ccccc1-2	-48	29	75*	-35	26	-72
O=c1[nH]c(NC2CCN(Cc3nnnn3Cc3ccc4c(c3)OCO4)CC2)nc2c1CCCC2	8	0	-1	14	0	38*
COc1ccc(C(=O)C2CC2c2ccc(Cl)cc2)cc1 (centres undefined)	8	7	10	1	5	16
COC(=O)c1ccc(C2CC(=O)Nc3c2sc(C(=O)O)c3-c2ccc(OC)cc2)cc1 (centres undefined)	13	11	2	13	2	34*
CCc1ccc(-n2ccc(=O)c(-c3nc(-c4ccncc4)no3)n2)cc1	.	39*	-2	-2	-2	.
Cc1ccc2c(=O)c3c([nH]c2c1C)CCN(CC(=O)NCc1ccc2c(c1)OCO2)C3	-4	52*	19	-8	-3	-11
COc1cccc(N2CCN(c3ccc4nnc(CCC(=O)NCCc5c[nH]c6ccccc56)n4n3)CC2)c1	-8	17	-6	-12	-2	16
CCCCNC(=O)CCCn1c(=O)c2ccccc2n(CC(=O)NCCC2=CCCCC2)c1=O	10	24	0	10	7	14
N#Cc1ccccc1Sc1ccccc1C(=O)Nc1ccc(Cl)cc1	-8	0	3	0	8	4
O=S1(=O)Cc2cnc(Nc3ccccc3)nc2[C@H]2CN(Cc3ccccc3)C[C@H]21	2	0	4	0	4	5
CN(C(=O)Cn1c(=O)n(CCC(=O)N2CC=C(c3ccccc3)CC2)c(=O)c2ccccc21)C1CCCCC1	20	18	14	24	3	27
Cc1ccccc1NC(=O)C1CCN(S(=O)(=O)c2ccc3c(c2)OCCCO3)CC1	14	69*	7	6	4	74*
